Test [1] deals with Estrogen receptor (Homo sapiens) (UniProt P03372). As to the kind of experiment: NVS_NR_hER: NovaScreen (NVS) Nuclear Receptor Binding Assay for human Estrogen Receptor (ER) (AID 2283348). The essentials: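 Cell-free MCF7-derived ER preparation, specific radioligand displaced by test compound, read by scintillation counting 18 h post-dosing. Duplicate single-point 25 uM screen, then concentration-response confirmation; DMSO baseline.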

For test [2] the target is unchanged. As to the kind of experiment: OT_ER_ERaERa_0480: Odyssey Thera (OT) 8-hour HEK293T Protein-Complementation Assay for Estrogen Receptor-alpha/-alpha Homodimer (AID 2283351).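 Further: rise in fluorescence from reassembled reporter fragments on ERα LBD homodimer in nucleus or whole cell.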 The essentials:
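Read-out: fluorescence intensity rise relative to DMSO, nuclear for agonists, nuclear plus cytoplasmic for antagonists. Construct is the ERα LBD (aa 310-547) homodimer fragment-complementation pair, stably expressed in HEK293T; exposure 8 h.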

Test [3] has as its target T1, Estrogen receptor (Homo sapiens) + Estrogen receptor beta (Homo sapiens) (UniProt P03372+Q92731). As to the kind of experiment: OT_ER_ERaERb_0480: Odyssey Thera (OT) 8-hour HEK293T Protein-Complementation Assay for Estrogen Receptor-alpha/-beta Heterodimer (AID 2283352). An outline of the steps:
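Increase in mean fluorescence intensity, measured by laser scanning plate cytometry, reported ER-alpha/ER-beta LBD complementation in HEK293T cells after 8 h chemical exposure. DMSO served as baseline; basal signal is low, punctate and cytoplasmic.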

For test [4], the target named is T1, Estrogen receptor (Homo sapiens) + Estrogen receptor beta (Homo sapiens). As to the kind of experiment: OT_ER_ERaERb_1440: Odyssey Thera (OT) 24-hour HEK293T Protein-Complementation Assay for Estrogen Receptor-alpha/-beta Homodimer (AID 2283356).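 Further: heteromer of ER alpha and ER beta binding domains; hits raise reporter fluorescence and both agonists and antagonists give an increase.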 The essentials:
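Heterodimerisation of ERα (aa 310-547) and ERβ (aa 263-489) ligand binding domains was tracked as fluorescence gain in stably transfected HEK293T cells following 24 h dosing, normalised to DMSO controls.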

In test [5] the target is Estrogen receptor beta (Homo sapiens) (UniProt Q92731). In words: OT_ER_ERbERb_0480: Odyssey Thera (OT) 8-hour HEK293T Protein-Complementation Assay for Estrogen Receptor-beta/-beta Homodimer (AID 2283357).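 Further: active means signal gain over DMSO baseline.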 An outline of the steps: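 ER-beta LBD homodimer PCA stably expressed in HEK293T; 8 h compound exposure, then formaldehyde fixation and Draq5 staining. Gain in nuclear/cytoplasmic fluorescence intensity versus DMSO vehicle, read on laser scanning cytometer.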
Sequence of Estrogen receptor beta (Homo sapiens) (Q92731 whole entry, looked up, the tested form may be a part): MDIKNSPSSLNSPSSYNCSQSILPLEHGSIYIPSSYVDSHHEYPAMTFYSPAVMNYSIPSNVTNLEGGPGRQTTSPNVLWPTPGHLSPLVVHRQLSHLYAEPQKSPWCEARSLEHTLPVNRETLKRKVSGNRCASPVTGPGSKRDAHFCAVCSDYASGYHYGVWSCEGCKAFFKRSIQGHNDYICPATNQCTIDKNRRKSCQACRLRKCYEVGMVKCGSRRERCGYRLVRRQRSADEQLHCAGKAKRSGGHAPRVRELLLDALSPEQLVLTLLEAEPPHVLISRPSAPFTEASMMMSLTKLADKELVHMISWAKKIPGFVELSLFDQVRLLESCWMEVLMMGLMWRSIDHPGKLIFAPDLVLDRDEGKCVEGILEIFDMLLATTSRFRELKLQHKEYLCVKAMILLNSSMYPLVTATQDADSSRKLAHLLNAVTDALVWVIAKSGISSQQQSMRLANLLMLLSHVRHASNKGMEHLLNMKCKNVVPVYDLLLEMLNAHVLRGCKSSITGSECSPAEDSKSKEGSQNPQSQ

Test [6] has as its target Estrogen receptor (Homo sapiens) (UniProt P03372). As to the kind of experiment: OT_ER_ERaERa_1440: Odyssey Thera (OT) 24-hour HEK293T Protein-Complementation Assay for Estrogen Receptor-alpha/-alpha Homodimer (AID 2283349).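 Further: hits raise fluorescence above DMSO for agonists and antagonists alike.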 The essentials: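 HEK293T, stable ERα LBD (aa 310-547) homodimer PCA; 24 h compound exposure; mean fluorescence intensity (nuclear for agonists, nuclear plus cytoplasmic for antagonists) vs vehicle; positive fitting direction, DMSO baseline.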

Test [7] has as its target chimpanzee Androgen Receptor (AR), AR (gene 747460) (UniProt O97775). As to the kind of experiment: NVS_NR_cAR: NovaScreen (NVS) Nuclear Receptor Binding Assay for chimpanzee Androgen Receptor (AR) (AID 2283346).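 Further: radioligand displacement from AR measured by scintillation counting in a cell-free assay; a loss of bound radioligand signal versus DMSO counts as binding.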 The essentials:
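Cell-free competition binding with insect-cell (Sf9/Sf21) extracted chimpanzee AR; scintillation signal from lysate at 72 h. Screened in duplicate at 25 uM, then concentration-response for actives; fitting relative to DMSO.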

Test [8] deals with Androgen Receptor/SRC-1 Co-activator, AR (gene 367) (UniProt P10275). In words: OT_AR_ARSRC1_0960: Odyssey Thera (OT) 16-hour HEK293T Protein-Complementation Assay for Androgen Receptor/SRC-1 Co-activator (AID 2283353).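 Further: actives raise the signal above DMSO so potency reflects increased AR and SRC-1 complex.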 An outline of the steps:
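Readout: 488 nm nuclear-to-cytoplasmic fluorescence ratio from imaging of at least 400 cells per image, 16 h post-dose. Reporter is Venus YFP complementation between AR and SRC-1 fusions, stably expressed in HEK293T; activity scored upward relative to DMSO.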

Test [9] has the same target. As to the kind of experiment: OT_AR_ARSRC1_0480: Odyssey Thera (OT) 8-hour HEK293T Protein-Complementation Assay for Androgen Receptor/SRC-1 Co-activator (AID 2283354).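 Further: hits raise the complementation signal above DMSO so AC50 marks enhancers.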 The essentials:
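Reconstituted split-Venus YFP signal from AR–SRC-1 interaction, read by imaging 8 h post-dose in stable HEK293T lines. The 488 nm nucleus-to-cytoplasm ratio (≥400 cells/image) was fitted upward against DMSO.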

A further test addresses PGR (gene 5241) (UniProt P06401). As to the kind of experiment: NVS_NR_hPR: NovaScreen (NVS) Nuclear Receptor Binding Assay for human Progestron Receptor (PR) (AID 2283360).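 Further: active means loss of bound radioligand signal versus DMSO baseline.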 An outline of the steps:
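Cell-free radioligand binding using receptor protein extracted from T47D cells, read by scintillation counting 18 hours after dosing. Loss of signal relative to DMSO baseline indicates displacement; primary screen single concentration 25 uM in duplicate, actives followed in concentration series.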

The target in test [10] is Glucocorticoid receptor (Homo sapiens) (UniProt P04150). In words: NVS_NR_hGR: NovaScreen (NVS) Nuclear Receptor Binding Assay for human Glucocorticoid Receptor (GR) (AID 2283363).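 On AC50: activity is loss of specific radioligand binding signal relative to DMSO.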 The essentials: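 Compounds first tested in duplicate at 25 uM, actives followed up in concentration series. Binding to extracted GR protein measured as competitive radioligand displacement, filter scintillation read 16 h post-dosing, normalised to DMSO.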
Sequence of Glucocorticoid receptor (Homo sapiens) (P04150 whole entry, looked up): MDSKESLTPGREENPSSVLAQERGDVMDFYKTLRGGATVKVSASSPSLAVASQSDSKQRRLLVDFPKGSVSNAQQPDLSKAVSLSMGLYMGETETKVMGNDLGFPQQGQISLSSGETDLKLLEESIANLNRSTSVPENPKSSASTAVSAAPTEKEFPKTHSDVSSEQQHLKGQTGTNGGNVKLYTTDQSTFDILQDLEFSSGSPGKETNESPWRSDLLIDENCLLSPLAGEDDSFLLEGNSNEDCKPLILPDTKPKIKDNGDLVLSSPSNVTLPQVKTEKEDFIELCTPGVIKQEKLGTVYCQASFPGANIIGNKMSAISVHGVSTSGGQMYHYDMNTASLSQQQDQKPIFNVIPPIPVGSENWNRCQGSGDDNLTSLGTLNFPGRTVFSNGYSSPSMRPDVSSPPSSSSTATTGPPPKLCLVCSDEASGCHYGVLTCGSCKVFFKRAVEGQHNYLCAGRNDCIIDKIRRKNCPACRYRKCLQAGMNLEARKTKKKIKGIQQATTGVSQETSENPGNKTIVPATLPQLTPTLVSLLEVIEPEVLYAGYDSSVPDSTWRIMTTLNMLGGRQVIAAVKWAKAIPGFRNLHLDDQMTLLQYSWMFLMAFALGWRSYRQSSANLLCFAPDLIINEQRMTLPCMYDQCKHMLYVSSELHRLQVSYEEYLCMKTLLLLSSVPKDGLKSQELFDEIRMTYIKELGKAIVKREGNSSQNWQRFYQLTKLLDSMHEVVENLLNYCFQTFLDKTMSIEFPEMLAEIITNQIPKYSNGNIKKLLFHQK

For test [11], the target named is rat Mineralocorticoid Receptor (MR), Nr3c2 (gene 25672) (UniProt P22199). In words: NVS_NR_rMR: NovaScreen (NVS) Nuclear Receptor Binding Assay for rat Mineralocorticoid Receptor (MR) (AID 2283355). The essentials: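 Primary HTS ran in duplicate at a single 25 uM concentration, with concentration-series follow-up for actives. Receptor source: adrenalectomized rat brain supernatant, cell-free. Radioligand displacement read by scintillation at 24 h, relative to DMSO baseline.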

The target in test [12] is Bile acid receptor (Homo sapiens) (UniProt Q96RI1). In words: NVS_NR_hFXR_Agonist: NovaScreen (NVS) Nuclear Receptor Binding Assay for human Farnesoid X Receptor Agonism (FXR) (AID 2283347). The essentials: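 Agonist-mode FXR assay read by time-resolved FRET 1 h after compound addition, using isolated human receptor protein without cells. Duplicate 25 uM single-point primary screen, concentration series for confirmed actives; DMSO as baseline.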
Sequence of Bile acid receptor (Homo sapiens) (Q96RI1 whole entry, looked up): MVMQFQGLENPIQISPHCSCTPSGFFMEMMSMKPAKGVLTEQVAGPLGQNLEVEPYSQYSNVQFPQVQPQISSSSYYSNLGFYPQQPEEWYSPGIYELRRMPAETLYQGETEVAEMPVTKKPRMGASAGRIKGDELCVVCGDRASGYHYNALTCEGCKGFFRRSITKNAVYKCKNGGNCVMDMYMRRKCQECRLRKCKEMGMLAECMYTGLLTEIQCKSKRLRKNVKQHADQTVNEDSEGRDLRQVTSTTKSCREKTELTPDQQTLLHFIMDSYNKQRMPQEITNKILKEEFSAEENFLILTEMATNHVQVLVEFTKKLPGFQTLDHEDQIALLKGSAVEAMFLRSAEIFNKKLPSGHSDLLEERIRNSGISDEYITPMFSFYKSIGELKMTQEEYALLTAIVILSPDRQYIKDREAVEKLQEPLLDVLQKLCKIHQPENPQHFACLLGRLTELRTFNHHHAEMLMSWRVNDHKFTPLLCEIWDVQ

For test [13] the target is unchanged. In words: NVS_NR_hFXR_Antagonist: NovaScreen (NVS) Nuclear Receptor Binding Assay for human Farnesoid X Receptor Antagonism (FXR) (AID 2283350). The essentials: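 Antagonist-format time-resolved FRET binding assay with extracted human receptor protein, read 1 hour after compound addition. Compounds first screened at 25 uM in duplicate, then actives tested in concentration series, with loss of signal relative to DMSO.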

The target in test [14] is Retinoic acid receptor alpha (Homo sapiens) (UniProt P10276). As to the kind of experiment: NVS_NR_hRAR_Antagonist: NovaScreen (NVS) Nuclear Receptor Binding Assay for human Retinoic Acid Alpha Receptor Antagonism (RAR) (AID 2283358). An outline of the steps: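 RARalpha antagonism was read by TR-FRET as loss of binding signal versus DMSO, 2 h after chemical addition, in a biochemical format. Single-concentration duplicates (25 uM) were run first, and actives were retested in concentration series.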
Sequence of Retinoic acid receptor alpha (Homo sapiens) (P10276 whole entry, looked up): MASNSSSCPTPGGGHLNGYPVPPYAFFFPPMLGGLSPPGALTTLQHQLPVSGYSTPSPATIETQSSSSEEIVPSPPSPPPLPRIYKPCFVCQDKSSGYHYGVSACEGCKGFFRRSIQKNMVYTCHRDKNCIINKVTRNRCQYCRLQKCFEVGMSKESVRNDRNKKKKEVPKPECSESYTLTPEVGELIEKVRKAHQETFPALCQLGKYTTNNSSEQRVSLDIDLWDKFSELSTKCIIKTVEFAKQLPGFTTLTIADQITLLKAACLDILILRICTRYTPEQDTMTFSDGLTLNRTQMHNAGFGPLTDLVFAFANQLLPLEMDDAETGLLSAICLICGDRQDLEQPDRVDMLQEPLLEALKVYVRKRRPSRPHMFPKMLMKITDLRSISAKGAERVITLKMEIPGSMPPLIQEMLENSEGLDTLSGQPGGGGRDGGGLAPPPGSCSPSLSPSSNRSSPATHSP

Test [15] deals with human Peroxisome Proliferator-activated Receptor alpha (PPARa), PPARA (gene 5465) (UniProt Q07869). In words: NVS_NR_hPPARa: NovaScreen (NVS) Nuclear Receptor Binding Assay for human Peroxisome Proliferator-activated Receptor alpha (PPARa) (AID 2283359).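 Further: activity means loss of TR-FRET signal versus DMSO baseline.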 The essentials:
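Loss of TR-FRET binding signal relative to DMSO was measured 1 h after chemical addition to extracted receptor protein. Chemicals were first tested in duplicate at 25 uM, and actives were followed up in concentration series.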

Test [16] has as its target guinea pig Sigma Receptor, Non-selective Binding, SIGMAR1 (gene 100135589) (UniProt Q60492). In words: NVS_OR_gSIGMA_NonSelective: NovaScreen (NVS) Nuclear Receptor Binding Assay for guinea pig Sigma Receptor, Non-selective Binding (AID 2283367). An outline of the steps:
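Guinea pig brain membrane sigma sites were labelled with a radioligand, and bound radioactivity was counted after filtration 1 h post-dose. Compounds were screened at 25 uM in duplicate, then retested as concentration series when active.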

The target in test [17] is rat Androgen Receptor (AR), Ar (gene 24208) (UniProt P15207). In words: NVS_NR_rAR: NovaScreen (NVS) Nuclear Receptor Binding Assay for rat Androgen Receptor (AR) (AID 2283366). The essentials: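 Actives from a duplicate single-concentration (25 uM) primary run went on to concentration series. Displacement of radioligand was counted by filtration and scintillation, 18 h post-dose, using prostate extracts from testosterone-pretreated rats, with DMSO as baseline.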

Results filed as inconclusive are left out. Calls of active or inactive are those of the source. How the source made its calls: active means hit-call score of the fitted dose curve at least 0.9, where 1 is the maximum; inconclusive means response in the unintended direction; inactive means score below 0.9.

Sequence of Estrogen receptor (Homo sapiens) (P03372 whole entry, looked up, the tested form may be a part): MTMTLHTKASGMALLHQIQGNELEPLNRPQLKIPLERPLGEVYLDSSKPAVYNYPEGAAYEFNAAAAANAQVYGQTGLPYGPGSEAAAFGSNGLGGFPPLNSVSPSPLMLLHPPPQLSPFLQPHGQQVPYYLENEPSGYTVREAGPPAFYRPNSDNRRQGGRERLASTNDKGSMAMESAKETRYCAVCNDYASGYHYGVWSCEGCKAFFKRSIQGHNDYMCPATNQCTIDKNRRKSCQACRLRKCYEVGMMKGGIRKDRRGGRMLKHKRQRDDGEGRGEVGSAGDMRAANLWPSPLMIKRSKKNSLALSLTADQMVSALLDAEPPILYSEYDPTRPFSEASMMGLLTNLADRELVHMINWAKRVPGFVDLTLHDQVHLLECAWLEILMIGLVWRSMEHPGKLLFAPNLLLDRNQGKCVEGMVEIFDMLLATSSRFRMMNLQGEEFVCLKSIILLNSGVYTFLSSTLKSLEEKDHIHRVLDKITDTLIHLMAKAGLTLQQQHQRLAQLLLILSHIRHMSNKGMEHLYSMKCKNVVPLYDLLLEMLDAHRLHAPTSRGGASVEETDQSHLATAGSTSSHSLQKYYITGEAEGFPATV
T1 sequence (P03372 whole entry, looked up, the tested form may be a part): as above
T1 sequence (Q92731 whole entry, looked up, the tested form may be a part): as the sequence (Q92731 whole entry, looked up, the tested form may be a part) above
Sequence of Androgen Receptor/SRC-1 Co-activator, AR (gene 367) (P10275 whole entry, looked up, the tested form may be a part): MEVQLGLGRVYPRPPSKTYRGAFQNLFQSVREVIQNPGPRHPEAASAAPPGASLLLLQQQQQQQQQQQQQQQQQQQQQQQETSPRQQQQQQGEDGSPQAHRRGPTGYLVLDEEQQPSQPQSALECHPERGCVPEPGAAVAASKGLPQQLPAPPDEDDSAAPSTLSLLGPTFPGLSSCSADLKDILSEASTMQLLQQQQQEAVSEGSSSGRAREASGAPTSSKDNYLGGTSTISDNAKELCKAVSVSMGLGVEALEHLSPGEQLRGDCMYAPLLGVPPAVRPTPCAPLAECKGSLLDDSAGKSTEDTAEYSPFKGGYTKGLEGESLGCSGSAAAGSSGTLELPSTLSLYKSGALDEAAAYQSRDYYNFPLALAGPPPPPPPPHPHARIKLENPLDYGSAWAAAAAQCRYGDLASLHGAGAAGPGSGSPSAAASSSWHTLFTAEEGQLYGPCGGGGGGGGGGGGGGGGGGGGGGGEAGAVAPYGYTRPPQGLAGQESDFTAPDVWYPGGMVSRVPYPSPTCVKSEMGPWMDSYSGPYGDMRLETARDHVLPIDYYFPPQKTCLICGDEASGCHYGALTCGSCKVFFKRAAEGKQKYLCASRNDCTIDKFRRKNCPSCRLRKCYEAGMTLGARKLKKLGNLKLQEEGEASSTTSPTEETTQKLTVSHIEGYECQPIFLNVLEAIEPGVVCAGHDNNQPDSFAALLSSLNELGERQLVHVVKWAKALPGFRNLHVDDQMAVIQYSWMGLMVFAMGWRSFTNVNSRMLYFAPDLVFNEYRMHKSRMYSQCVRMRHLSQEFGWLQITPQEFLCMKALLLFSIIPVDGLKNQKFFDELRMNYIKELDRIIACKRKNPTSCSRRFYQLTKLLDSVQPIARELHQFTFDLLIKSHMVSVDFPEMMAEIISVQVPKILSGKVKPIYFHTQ

On to `CCSC(=O)N1CCCCCC1`, for which the compound was called inactive in test [1], in test [2], in [3], in test [4] and in [5].

On to `Cc1nc(N(C)C)nc(OC(=O)N(C)C)c1C`, for which the compound was called inactive in [6], in test [2], in [3], in test [4] and in test [5].

On to `COC(=O)N(C(=O)N1CO[C@@]2(C(=O)OC)Cc3cc(Cl)ccc3C2=N1)c1ccc(OC(F)(F)F)cc1`, for which the compound was classed as inactive in [7], in [6], in test [2], in test [3], in test [8] and in test [9]. Besides, the outcome in test [4] and in test [5] was inactive.

Regarding `Nc1c(Cl)c(F)nc(OCC(=O)O)c1Cl`, the outcome in test [6], in test [2], in test [3], in test [8], in [9] and in [4] was inactive. The outcome in [5] was inactive.

In the case of `CC(C)=CC1C(C(=O)OCc2coc(Cc3ccccc3)c2)C1(C)C` (configuration not stated), the call (in test [1]; in [2]; in the test with PGR (gene 5241); in [10]) was inactive.

`CCOc1nc(C(Cl)(Cl)Cl)ns1`: the outcome in test [6], in test [2], in [3], in test [11], in test [4] and in test [5] was inactive.

`Cc1cnc(C2=NC(C)(C(C)C)C(=O)N2)c(C(=O)O)c1` (configuration not stated): the compound was called inactive in test [6], in [2], in [3], in test [8], in [9] and in [4]. For the same compound, in test [5], the compound was classed as inactive.

As to `CCOc1nc(F)cc2nc(S(=O)(=O)Nc3c(Cl)cccc3Cl)nn12`, the outcome in [12], in test [2], in [3], in test [4] and in test [5] was inactive.

For `OC(c1ccc(Cl)cc1)(c1ccc(Cl)cc1)C(Cl)(Cl)Cl`, the call in [1], in test [6], in test [13], in test [2] and in [14] was inactive. Also, the AC50 in test [3] was 11.8 µM (active); in test [4] it was 11.9 µM (active); in test [5] it was 12 µM (active); in test [10], 6.9 µM (active).

On to `CCOC(=O)C(C)OC(=O)c1cc(Oc2ccc(C(F)(F)F)cc2Cl)ccc1[N+](=O)[O-]` (configuration not stated), for which the compound was classed as inactive in [6], in [2], in [3], in test [4], in test [5] and in [14]. In addition, the call (in test [15]; in the test with PGR (gene 5241); in test [10]; in test [16]) was inactive.

As to `CC1(C)C(C=C(Cl)Cl)C1C(=O)OC(C#N)c1cccc(Oc2ccccc2)c1` (configuration not stated), the call in [1], in test [6], in test [2], in test [3], in [4] and in [5] was inactive. Also, the result (in test [14]; with PGR (gene 5241); in test [10]) was inactive.

With `CCCCOCN(C(=O)CCl)c1c(CC)cccc1CC`, the compound was called inactive in test [7], in [2], in [4], in test [5] and in test [17]. The values for the AC50 in [8], in test [9] and in test [10] were 21.8 µM (active), 50 µM (active) and 8.18 µM (active), respectively.

Turning to `Nc1cnn(-c2ccccc2)c(=O)c1Cl`, the compound was called inactive in test [1], in [2], in [3], in [4] and in test [5].

As for `COP(=S)(OC)Oc1ccc([N+](=O)[O-])c(C)c1`, the AC50 was 5.29 µM (active) in test [7], 4.97 µM (active) with PGR (gene 5241), 9.62 µM (active) in test [10] and 3.93 µM (active) in test [16]. The call in test [13], in test [2], in test [3], in test [4] and in test [5] was inactive.

Usually AC50 stands for the concentration at which the activity in the assay is half-maximal.

Source of the values: PubChem BioAssay (EPA / NIEHS).
